According to the supplement of paper PMC6411743:
± gives the standard deviation of the averaged measurements. Of roughly 5,400 targets only a part is listed; those with the largest changes were picked by preference.

Biological target: T1, UniProt O00255|O00255-2|O00255-3
T1 sequence (whole entry): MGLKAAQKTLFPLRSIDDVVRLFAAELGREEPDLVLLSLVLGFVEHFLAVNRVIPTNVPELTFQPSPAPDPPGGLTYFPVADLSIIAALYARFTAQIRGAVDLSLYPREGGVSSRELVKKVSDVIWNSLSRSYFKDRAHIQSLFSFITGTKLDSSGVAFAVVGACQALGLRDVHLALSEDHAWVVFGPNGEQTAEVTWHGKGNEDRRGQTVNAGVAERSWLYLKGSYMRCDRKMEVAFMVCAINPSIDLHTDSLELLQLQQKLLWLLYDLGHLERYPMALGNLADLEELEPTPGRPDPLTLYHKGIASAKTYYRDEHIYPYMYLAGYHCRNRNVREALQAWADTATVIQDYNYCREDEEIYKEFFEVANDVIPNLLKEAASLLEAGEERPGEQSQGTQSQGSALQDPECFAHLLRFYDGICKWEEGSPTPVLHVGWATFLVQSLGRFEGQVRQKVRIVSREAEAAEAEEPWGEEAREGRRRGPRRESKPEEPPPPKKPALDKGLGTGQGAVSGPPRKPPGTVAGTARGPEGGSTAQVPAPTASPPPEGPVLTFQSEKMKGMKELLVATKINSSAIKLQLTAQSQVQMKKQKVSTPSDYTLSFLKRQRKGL
Assay: NP40-soluble protein abundance relative to vehicle (solubility fold change) (ratio); higher = more soluble protein in presence of GTP
Protocol: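 Solubility proteome profiling in Jurkat crude lysate. Lysate was treated with Mg-GTP (0.1-10 mM) for 10 min at room temperature and 3 min at 37 °C, then solubilised with 0.8% NP40 and benzonase, followed by ultracentrifugation. Proteins were quantified by TMT10 LC-MS/MS; the value is the NP40-soluble abundance relative to the NP40-processed vehicle, from 3 independent experiments.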

In the case of `Nc1nc2c(ncn2[C@@H]2O[C@H](COP(=O)(O)OP(=O)(O)OP(=O)(O)O)[C@@H](O)[C@H]2O)c(=O)[nH]1` [guanosine triphosphate], the NP40-soluble protein abundance (concentration: 0.1mM) is reported as 1.05 ± 0.044, the NP40-soluble protein abundance (concentration: 0.5mM) is reported as 1.04 ± 0.043 and the NP40-soluble protein abundance (concentration: 1mM) is reported as 1.04 ± 0.065. The NP40-soluble protein abundance (concentration: 2mM) was 1.07 ± 0.023, the NP40-soluble protein abundance (concentration: 4mM) was 1.16 ± 0.069 and the NP40-soluble protein abundance (concentration: 6mM) was 1.14 ± 0.025. For the same compound, the NP40-soluble protein abundance (concentration: 8mM) was 1.2 ± 0.016 and the NP40-soluble protein abundance (concentration: 10mM) was 1.21 ± 0.023.
